Data from PubChem BioAssay (NCI).
About 79,000 compounds went through this panel and 15% of them were active in at least one assay; those are over-represented in the sample as a whole. Unmarked numbers belong to inactive results. Activity calls are given as the source filed them. Rule as the data show it: active = growth inhibition above about 70%; inactive = the rest.

Test: NCI Yeast Anticancer Drug Screen. Data for the rad52 strain (AID 147);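 also: 0% = growth of vehicle-treated control cultures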
Settings: S. cerevisiae rad52 mutant growth inhibition, active compounds read high
Experimental: Growth inhibition of yeast strains with defined genetic alterations is measured as a screen for potential anti-cancer activity. Selected strains with alterations in DNA damage repair or cell cycle control were exposed to compounds and growth inhibition was measured relative to vehicle treated controls. The strain used in this assay is rad52

SMILES | growth inhibition (at 1.2 µM) | growth inhibition (at 3.7 µM) | growth inhibition (at 11.0 µM) | growth inhibition (at 33.0 µM) | growth inhibition (at 100.0 µM)
COc1cccc2c1C(=O)c1c(O)c3c(c(O)c1C2=O)CC(O)(C(O)CO)CC3OC1CC(N2CCOCC2)C(O)C(C)O1 (stereo not given) | 96% (active) | 96% (active) | 96% (active) | 96% (active) | 96% (active)
CCOC(=O)/C(=C\c1ccc(C#N)cc1)C(C)=O | -40% | -32% | -4% | 86% (active) | 99% (active)
CC(C)(C)[Si](C)(C)OCC1CCC(n2cnc3c(NC(=O)c4ccccc4)ncnc32)O1 (stereo not given) | -2% | -3% | -2% | -1% | -2%
O=[N+]([O-])c1cc(Cl)cnc1Br | 23% | 46% | 75% (active) | 92% (active) | 97% (active)
NC(N)=NS(=O)(=O)c1ccc(Nc2c3ccccc3nc3c(C(=O)NCCO)cccc23)cc1 | 1% | 3% | 4% | 17% | 82% (active)
CCN(CC)CCN(C)CCc1ccc(Br)cc1 | 12% | 19% | 37% | 48% | 91% (active)
O=C(NO)Nc1cc(Cl)cc(Cl)c1 | 7% | 39% | 99% (active) | 99% (active) | 97% (active)
O=C1OC(C2=CC(=O)c3ccccc3C2=O)C(Cl)=C1Cl (stereo not given) | 3% | 15% | 46% | 89% (active) | 91% (active)
